Screening data (PubChem)
IL-1B inflam inh = blocks inflammasome-driven IL-1 beta release; activity change, % at 57.5 µM; hit rate 4.7% among 360,000; THP-1 LPS/ATP IL-1B secretion, AlphaLISA, 16 h; active compounds read low; in the data active means activity change below about -50%; inconclusive means mostly about -30% to -49%
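Secreted IL-1B measured by AlphaLISA bead assay after 16 h compound exposure of THP-1 cells; compounds (final up to 57.5 uM) added 1 h before LPS (250 ng/mL) and ATP (1.25 mM) stimulation; lower signal means less secretion.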
TDP1 cell CPT = growth inhibition of DT40 Tdp1-/-;hTDP1 cells with camptothecin (screen for TDP1 inhibitors); chicken DT40 Tdp1-/-;hTDP1 cells + 20 nM CPT, ATP luminescence, 48 h; Potency, µM (top dose mostly 46.2 µM), for the others: top-dose activity change, negative = growth inhibition, actives largely listed as inhibitors; hit rate 12% among 420,000; further: potency means the concentration at half of the fitted maximal effect; nearly all actives have a fitted effect of over 55% in size
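Chicken DT40 Tdp1-/- cells complemented with human TDP1, 400 cells/well, exposed to compounds plus 20 nM camptothecin for at least 48 h at 37 C; viability read as ATP content by CellTiter-Glo luminescence.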
LDHA block = blocks human lactate dehydrogenase A | P00338 | purified LDHA, NADH/diaphorase-resazurin fluorescence; active compounds read low | activity change, % (values are at about 110 or 230 µM) | hit rate 0.15% among 480,000 | AID 1347041; in the data active means activity change below about -30%; inconclusive means mostly about -25% to -30%;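 further: plate controls were DMSO wells for no effect and wells without enzyme for full effect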
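Remaining NADH was detected by diaphorase (0.133 mg/mL) converting 37 µM resazurin to fluorescent resorufin, read at 0 and 20 minutes. The preceding 5-minute room-temperature reaction used 2 nM LDHA, 0.2 mM sodium pyruvate and 0.06 mM NADH at pH 7.4.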
RORgamma inh = blocks mouse ROR gamma transcriptional activity | P51450 | Drosophila S2 Gal4-RORgamma UAS-luciferase reporter, 20 h | Potency, µM (highest dose often 53.6 µM), for the others: at the highest dose activity change, negative = inhibition, hits mostly inhibitors | hit rate 5.4% among 310,000; further: potency means the concentration at half of the fitted maximal effect; nearly all actives have a fitted effect of over 60% in size
Target sequence (P51450 whole entry, looked up, the tested form may be a part): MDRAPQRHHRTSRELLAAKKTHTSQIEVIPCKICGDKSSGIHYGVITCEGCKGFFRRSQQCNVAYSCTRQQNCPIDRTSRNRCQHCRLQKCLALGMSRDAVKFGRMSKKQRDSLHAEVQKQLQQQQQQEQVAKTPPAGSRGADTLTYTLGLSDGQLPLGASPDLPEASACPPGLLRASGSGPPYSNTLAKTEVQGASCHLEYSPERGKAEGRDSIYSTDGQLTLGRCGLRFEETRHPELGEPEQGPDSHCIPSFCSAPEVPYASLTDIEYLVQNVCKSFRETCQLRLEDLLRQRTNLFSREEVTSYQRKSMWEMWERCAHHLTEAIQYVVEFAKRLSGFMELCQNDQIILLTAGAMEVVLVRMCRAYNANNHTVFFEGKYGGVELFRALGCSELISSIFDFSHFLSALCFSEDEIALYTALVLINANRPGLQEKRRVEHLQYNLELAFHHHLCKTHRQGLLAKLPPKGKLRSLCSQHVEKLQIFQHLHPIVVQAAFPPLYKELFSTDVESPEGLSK
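ROR gamma transcriptional activity was tracked as Gal4-UAS luciferase output in stably transfected Drosophila Schneider cells, with compound added 1 hr before 700 uM copper sulfate induction and a 20 hr ambient-temperature incubation.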
DT40 TDP1 no CPT = qHTS for Inhibitors of human tyrosyl-DNA phosphodiesterase 1 (TDP1): qHTS in cells in absence of CPT. AID 686978, 2013. Potency, µM (titrated, usually from 46.2 µM), without a hit: at the top dose activity change, negative = growth inhibition, usual class: inhibitors. hit rate 15% among 420,000. DT40 Tdp1-/- hTDP1 cells, no CPT, ATP luminescence, 48 h; further: potency means the concentration at half of the fitted maximal effect; nearly all actives have a fitted effect of over 55% in size
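Chicken DT40 Tdp1-/- cells complemented with human TDP1, screened without camptothecin (DMSO vehicle only), 400 cells/well. Compounds pin-transferred, cells incubated at 37 °C for at least 48 hr. Growth read as ATP-dependent luminescence (CellTiter-Glo, 30 min at RT).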
VP16 counter = inhibits Gal4-VP16 luciferase reporter, ROR gamma counter-screen; hit rate 3.5% among 310,000; Drosophila S2 Gal4-VP16 UAS-luciferase, luminescence, 20 h; Potency, µM (doses to about 53.6 µM), without a hit: at the top dose activity, negative = inhibition, usual class: inhibitors; AID 2546;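 further: Gal4-VP16 expression switched on by copper sulfate through the metallothionein promoter; potency means the concentration at half of the fitted maximal effect; nearly all actives have a fitted effect of over 50% in size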
Starred values were filed as active, the others as inactive; ? = inconclusive; . = not tested or not shown; ! = repeats disagree; [ ] = remark or other dose. A selection: hits, their analogues and other compounds. The true share with any hit is near 18%. Unless noted, the call rests on the fitted dose curve; in most records, active means well fitted curve in the direction sought with a large enough effect; inconclusive means small, poorly fitted or top-dose-only effect, or another doubt; inactive means no such curve, though single readings can be large; an effect the other way counts as inactive or inconclusive. Unless noted, on the % scale 0 is the no-effect control and ±100 the full control effect.

SMILES	IL-1B inflam inh	TDP1 cell CPT	LDHA block	RORgamma inh	DT40 TDP1 no CPT	VP16 counter
O=C(Cc1ccccc1)Nc1cccc2ncccc12	.	.	40	.	.	.
S=c1[nH]nc(COc2ccc(Cl)cc2Cl)n1-c1ccccc1	-4	1%	-8	-33%[1.91 µM]	2%	3.5µM*
COc1ccc2[nH]c(=O)c(CNc3cc(C)ccc3C)cc2c1	-16	15µM*	6	38%	15µM*	14%
COc1ccc(-c2ocnc2C(=O)Nc2cc(Cl)ccc2OC)cc1	.	.	10	.	.	.
CCN(CC)S(=O)(=O)c1ccc2c(c1)N(CC(=O)N1CCN(c3cccc(C(F)(F)F)c3)CC1)C(=O)CO2	.	?	-3	.	21µM*	.
COC(=O)c1ccccc1NC(=O)CN1CCN(c2ccccn2)CC1	16	-2%	0	5%	-10%	-1%
COc1ccc(CCNC(=O)C(C)n2nc(C)c3c(C)n(-c4ccc(C)cc4)nc3c2=O)c(OC)c1 (configuration not stated)	-50*	23µM*	0	15%	?	-10%
Cc1ccc(N2CCN(c3ccc(NCc4nc5ccccc5n4C)cc3)CC2)cc1	6	?	17	11µM*	16µM*	-3%
O=C(NC1CCCC1)C(c1ccncc1)N(C(=O)c1ccco1)c1ccccc1 (configuration not stated)	-4	-12%	-11	17%	-29%	-3%
CCN(CC)c1ccc(S(=O)(=O)N2CCOCC2)cc1NC(=O)Cn1nc(C)c([N+](=O)[O-])c1C	2	?	0	.	?	.
CN(Cc1nc2ccccc2n1C(F)F)S(=O)(=O)c1ccc(F)c(F)c1	.	.	2	.	.	.
O=C(N/N=C1/C(=O)c2cccc3cccc1c23)c1ccc(Cl)cc1	0	4.1µM*	-13	-21%	4.6µM*	?
O=C(COc1cccc2ccccc12)N1c2ccccc2CCc2ccccc21	?	?	2	-2%	18µM*	-14%
Cc1ccc(-c2nn(CC(=O)NC3CCCC3)c3c2cnc2ccc(F)cc23)cc1C	.	?	2	.	12µM*	.
Cc1cccc(NC(=O)c2c(Br)sc3c2CCCC3)c1	.	?	-16	.	23µM*	.
c1nc(Nc2ccc(N3CCOCC3)cc2)c2ccsc2n1	-10	?	-3	21%	?	?
Cc1nc2ccc(Cl)cc2cc1C(=O)N1CCN(CC(F)(F)F)CC1	.	.	-3	.	.	.
Cc1ccc(C)c(NC(=O)c2ccc3ccccc3n2)c1	26	?	-6	7%	?	2%
O=C(/C=C/c1ccco1)NC(=S)Nc1ccc(O)c(-c2nc3ccccc3s2)c1	26	18µM*	-2	2µM*	21µM*	2µM*
COc1ccccc1NC(=O)C(CC(C)C)N1Cc2ccccc2C1=O (configuration not stated)	.	.	3	.	.	.
COc1ccc(Oc2coc3cc(OC)ccc3c2=O)cc1	.	.	-6	.	.	.
CC(C)COc1ccc(-c2nn(-c3ccccc3)cc2CO)cc1	-11	21µM*	0	-12%	?	-23%
Cc1ccc(Cn2nnc3c(=O)[nH]c(C4CCN(S(=O)(=O)c5ccccc5F)CC4)nc32)cc1	-61*	-4%	-4	5%	0%	-2%
O=C(N1CCN(c2cccc(Cl)c2)CC1)C1(c2cccs2)CCOCC1	?	23µM*	0	-10%	21µM*	-7%
CN1CCN(c2ccc3c(c2)C2CC3CCN2C(=O)OCc2ccccc2)CC1 (configuration not stated)	-17	?	-7	.	?	.
SMILES	IL-1B inflam inh	TDP1 cell CPT	LDHA block	RORgamma inh	DT40 TDP1 no CPT	VP16 counter
CCc1cccc(CC)c1NC(=O)CC(C#N)(C(C)=O)c1c(Cl)cccc1Cl (configuration not stated)	.	.	-2	.	.	.
O=C(COc1ccc2ccc(=O)oc2c1)Nc1cccc2ccccc12	.	.	-3	.	.	.
O=C(CN1CCN(C(C(=O)Nc2cc(C(F)(F)F)ccc2Cl)c2ccccc2)CC1)NC1CC1 (configuration not stated)	0	21µM*	-6	.	?	.
Cc1cc2nc(-c3cccc(NC(=O)COc4ccccc4)c3)oc2cc1C	.	.	0	.	.	.
COc1ccc(OC)c(NC(=O)c2cnc(Nc3ccccc3OC)c3ccccc23)c1	-10	5.2µM*	0	-12%	5.8µM*	-13%
O=c1[nH]c2ccc(-c3csc(Nc4ccccc4F)n3)cc2o1	.	.	0	.	.	.
CN(C)c1ccc(NC(=O)CSc2nnc(-c3ccco3)c(-c3ccco3)n2)cc1	-14	?	10	1%	16µM*	-3%
Cc1ccc(S(=O)(=O)CCC(=O)NCc2ccc(Cl)cc2)cc1	6	3%	-2	-5%	-14%	-1%
CCCc1oc2ccc(NS(=O)(=O)c3ccc(OC)cc3)cc2c1C(=O)OCC	.	1.8µM*	14	.	1.2µM*	.
COc1ccc2cc(S(=O)(=O)N3CCCC3)c(=O)oc2c1	.	.	-13	.	.	.
CCC(C(=O)Nc1cc(F)ccc1F)n1nc(C)c2c(C)n(-c3ccc(C)cc3)nc2c1=O (configuration not stated)	-9	15µM*	-3	0%	16µM*	0%
COc1ccc(C(O)c2nc(-c3ccc(N(C)C)cc3)cs2)cc1 (configuration not stated)	-7	?	-3	.	18µM*	.
O=C(Nc1nnc(S(=O)(=O)N2CCc3ccccc32)s1)c1ccccc1	.	?	-7	.	?	.
CN(C(=O)CO/N=C/c1ccc(Cl)cc1)c1ccccc1	-51*	-18%	-5	29%	-25%	11%
Cc1csc(N(C(=O)Cc2ccccc2F)c2ccccc2)n1	-4	?	-2	25%	23µM*	23%
